The supplement of paper PMC8975748
Counter-ions that a name gives are not always drawn.

What follows are compounds tested on Saccharomyces cerevisiae BY4741 SeMeCo community (assay: z-score of subpopulation abundance vs DMSO median, subpopulation auxotrophic for HLM; higher = larger share of this subpopulation than in DMSO controls). Conditions: 10 µM; 24 h; SM minimal medium; subpopulation (auxotrophy): HLM.
Summary of the method: (§1)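 Cells of a Saccharomyces cerevisiae BY4741 community, carrying four plasmids that each restored one auxotrophy and encoded a distinct fluorescent protein, were pre-grown overnight to OD600 1.0 and diluted to 0.3. A 70 µl volume was added to 384-well plates acoustically predosed with library drugs (10 µM final) and grown 24 h in minimal SM medium. After paraformaldehyde fixation, automated confocal microscopy was used, with single-auxotroph fluorescent strains for thresholds and autofluorescence correction. The abundance of each subpopulation was scored as a z-score against the vehicle-well median.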

Structure (SMILES) | z-score of subpopulation abundance
C(=C\c1ccccc1)/CN1CCN(C(c2ccccc2)c2ccccc2)CC1 [Cinnarizine] | -0.32
C=CC[N+]1([C@H]2C[C@H]3[C@@H]4CC[C@H]5C[C@H](O)[C@@H](N6CCOCC6)C[C@]5(C)[C@H]4CC[C@]3(C)[C@H]2OC(C)=O)CCCC1 [Rocuronium Bromide] | -0.65
CCn1cc(C(=O)O)c(=O)c2cc(F)c(N3CCNCC3)cc21 [Norfloxacin] | -0.51
CN1CCC(=C2c3ccccc3CCc3sccc32)CC1 [Pizotifen Malate] | 0.21
CC1(C)S[C@@H]2[C@H](NC(=O)[C@H](NC(=O)N3CCN(S(C)(=O)=O)C3=O)c3ccccc3)C(=O)N2[C@H]1C(=O)O [Mezlocillin Sodium] | -0.19
Cc1c(OCC(F)(F)F)ccnc1C[S@@+]([O-])c1nc2ccccc2[nH]1 [Dexlansoprazole] | -0.96
Cc1nc(C)c(Cl)c(O)c1Cl [Clopidol] | 0.14
O=C(CCCN1CCN(c2ccccn2)CC1)c1ccc(F)cc1 [Azaperone] | -0.5
COc1ccc(C(=O)NCc2ccc(OCCN(C)C)cc2)cc1OC [Itopride hydrochloride] | 0.04
CSCC1CN(/N=C/c2ccc([N+](=O)[O-])o2)C(=O)O1 (stereo not drawn) [Nifuratel] | 2.19

These compounds were tested on Saccharomyces cerevisiae BY4741 SeMeCo community (assay: z-score of subpopulation abundance vs DMSO median, subpopulation auxotrophic for HUM; higher = larger share of this subpopulation than in DMSO controls). Conditions: 10 µM; 24 h; SM minimal medium; subpopulation (auxotrophy): HUM.
Summary of the method: as §1

Structure (SMILES) | z-score of subpopulation abundance
CC(C(=O)O)c1ccc(C(=O)c2cccs2)cc1 (stereo not drawn) [Suprofen] | -1.16
COc1cccc2c1C(=O)c1c(O)c3c(c(O)c1C2=O)C[C@@](O)(C(=O)CO)C[C@@H]3O[C@H]1C[C@H](N)[C@H](O[C@@H]2CCCCO2)[C@H](C)O1 [Pirarubicin] | -1.83
N=C(N)NC(=N)N1CCOCC1 [Moroxydine HCl] | -0.28
Nc1c(CC(=O)O)cccc1C(=O)c1ccccc1 [Amfenac Sodium Monohydrate] | 0.74
CN1CCN(c2c(F)cc3c(=O)c(C(=O)O)cn4c3c2OCN4C)CC1 [Marbofloxacin] | 0.33
CN1CCOC(c2ccccc2)c2ccccc2C1 (stereo not drawn) [Nefopam HCl] | -0.51
COc1ccc(C(C)=O)c(O)c1 [Paeonol] | 0.18
Cc1ccc2c(Cl)cc(Cl)c(O)c2n1 [Chlorquinaldol] | 15.8
NC[C@@H]1O[C@H](O[C@H]2[C@@H](O)[C@H](O[C@@H]3[C@@H](O)[C@H](N)C[C@H](N)[C@H]3O[C@H]3O[C@H](CO)[C@@H](O)[C@H](O)[C@H]3N)O[C@@H]2CO)[C@H](N)[C@@H](O)[C@@H]1O [Paromomycin Sulfate] | 0.69
CN(C)CCC=C1c2ccccc2C=Cc2ccccc21 [Cyclobenzaprine HCl] | -0.09
CCNC(=O)[C@@H]1CCCN1C(=O)[C@H](CCCNC(=N)N)NC(=O)[C@H](CC(C)C)NC(=O)[C@@H](CC(C)C)NC(=O)[C@H](Cc1ccc(O)cc1)NC(=O)[C@H](CO)NC(=O)[C@H](Cc1c[nH]c2ccccc12)NC(=O)[C@H](Cc1c[nH]cn1)NC(=O)[C@@H]1CCC(=O)N1 [Leuprolide Acetate] | 0.45
COc1cc(NS(=O)(=O)c2ccc(N)cc2)nc(OC)n1 [SulfadiMethoxine sodium] | -0.22
CCN1CCN(c2cc3c(cc2F)c(=O)c(C(=O)O)cn3C2CC2)CC1 [Enrofloxacin] | 0.02
O=C1CN(/N=C/c2ccc(-c3ccc([N+](=O)[O-])cc3)o2)C(=O)N1 [Dantrolene sodium] | -2.36
Cc1cc(-c2ccc(/N=N/c3ccc4c(S(=O)(=O)O)cc(S(=O)(=O)O)c(N)c4c3O)c(C)c2)ccc1/N=N/c1ccc2c(S(=O)(=O)O)cc(S(=O)(=O)O)c(N)c2c1O [Evans Blue] | -6.59
NC[C@H]1O[C@H](O[C@H]2[C@H](O)[C@@H](O[C@H]3O[C@H](CO)[C@@H](O)[C@H](N)[C@H]3O)[C@H](N)C[C@@H]2N)[C@H](N)C[C@@H]1O [Tobramycin] | 0.03
CCc1cccc2c3c([nH]c12)C(CC)(CC(=O)O)OCC3 (stereo not drawn) [Etodolac] | -0.52
CO[C@H]1C[C@@H]2CC[C@@H](C)[C@@](O)(O2)C(=O)C(=O)N2CCCC[C@H]2C(=O)O[C@H]([C@H](C)C[C@@H]2CC[C@@H](OP(C)(C)=O)[C@H](OC)C2)CC(=O)[C@H](C)/C=C(\C)[C@@H](O)[C@@H](OC)C(=O)[C@H](C)C[C@H](C)/C=C/C=C/C=C/1C [Ridaforolimus (Deforolimus, MK-8669)] | 29.1
